Results published in PubChem BioAssay (NCATS).
Records with an inconclusive call do not appear. Entries that show only a call come without a potency. Activity calls are given as the source filed them. The call rests on the fitted dose curve; in most records, active means well fitted inhibition curve with a large enough effect; inconclusive means small, poorly fitted or top-dose-only effect; inactive means no such curve, though single readings can be large or run the other way.

Each compound was assayed on Zika virus NS2B-NS3 protease (unlinked complex) (assay: Primary screen GU Rhodamine qHTS for Zika virus inhibitors: Unlinked NS2B-NS3 protease assay (AID 1347159; further: nearly all actives have a fitted effect of over 60% in size)). Conditions: Recombinant ZIKV NS2B-NS3 protease, Rhodamine110 substrate fluorescence; series mostly up to 107 µM.
Method in brief: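 Unlinked NS2B/NS3, 25 nM; Rhod110 peptide, 1.5 microM; compounds, up to 114 microM. Reaction run 15 min at RT in 10 mM Tris-HCl pH 8.0, 0.01% Tween 20; kinetic fluorescence change fitted with a 4-parameter Hill model.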

| SMILES | activity change, negative = inhibition | Potency |
| --- | --- | --- |
| CC(=O)O[C@@H]1[C@H](O[C@@H]2O[C@H](CO)[C@@H](O)[C@H](O)[C@H]2O)[C@@H](O[C@@H]2O[C@@H](C)[C@H](O)[C@@H](O[C@@H]3O[C@H](CO)[C@@H](O)[C@H](O)[C@H]3O)[C@H]2O)[C@H](OC(=O)C23CCC4(C)C(=CCC5C6(C)CC(O)C(O[C@@H]7O[C@H](C(=O)O)[C@@H](O)[C@H](O)[C@H]7O)C(C)(C(=O)O)C6CCC54C)C2CC(C)(C)CC3O)O[C@@H]1C (some centres undefined) | 7.44% [at 19.1 µM] (inactive) | – |
| CNC(=O)[C@H]1O[C@@H](n2cnc3c(NCc4ccc(N)c(I)c4)ncnc32)[C@H](O)[C@@H]1O | 10.8% [at 19.1 µM] (inactive) | – |
| CC[C@H](/C=C/[C@@H](C)[C@H]1CC[C@H]2[C@@H]3CC=C4C[C@@H](O)CC[C@]4(C)[C@H]3CC[C@]12C)C(C)C | 1.47% [at 11.5 µM] (inactive) | – |
| C/C(=C/CO)CC[C@@H]1[C@@]2(C)CCC[C@](C)(C(=O)O)C2CC[C@@]1(C)O (some centres undefined) | – | inactive |
| C/C=C1\[C@H](O[C@@H]2O[C@H](CO)[C@@H](O)[C@H](O)[C@H]2O)OC=C(C(=O)OC)[C@H]1CC(=O)OC | – | inactive |
| Cc1c(-c2ccnn2C)cc(C(=O)NCc2ccc(S(C)(=O)=O)cn2)c(=O)n1-c1cccc(C(F)(F)F)c1 | – | inactive |
| Oc1ccc([C@H]2COc3cc(O)ccc3C2)cc1 | – | inactive |
| COc1c(C)c(C(=O)c2ccc(N)c(C(=O)O)c2)n2ccccc12 | – | inactive |
| Cc1nc2c(-c3cnc(N)nc3)nc(N3CCOCC3)nc2n1C(C)C | – | inactive |
